This passage reports outcome results from PubChem BioAssay AID618 (Sanford-Burnham Center for Chemical Genomics, 2007).

Structures are written as SMILES. Among all 87,000 compounds or so, about 540 (0.62%) were called active. No rule for the calls is given here. This excerpt belongs to a sample that is enriched for actives. Entries with a potency or affinity are not part of this list.

The nature of the experiment: MT1-MMP gene expression reporter suppression – cell-based, luciferase reporter, luminescence (AID 618).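 Also: actives suppress MT1-MMP promoter-driven transcription so potencies describe inhibitors.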 To be noted: MT1-MMP promoter luciferase reporter cells. Background: Reporter assays use an easily measured gene product as a stand-in for the process of interest.
For the compound `COc1ccc(Br)c(C(=O)Nn2c(C)nc3ccccc3c2=O)c1`, the result was inactive.

In the case of `O=C(NCC(c1cccnc1)N1CCOCC1)c1ccc2c(c1)OCO2` (configuration not stated), the compound was called inactive.

For the compound `COc1ccc(-c2cc3nc4n(c(=O)c3s2)CCC4)cc1`, the call was active.

In the case of `CNC(=O)[C@@]1(C)C=C[C@@H](Cc2ccccc2)N1C(=O)OC`, the result was inactive.

For `CCOCCCNC(=O)c1ccc2c(c1)OCO2`, the compound was called inactive.

As for `Cc1cc(/C=c2/sc3nc4ccccc4n3c2=O)c(C)n1-c1ccccn1`, the result was active.

For the compound `C=COCCn1c(=N)n(CCC)c2ccccc21`, the result was inactive.

As to `Cc1ccc(C(=O)NNS(=O)(=O)c2ccccc2[N+](=O)[O-])cc1`, the result was inactive.

Take `Nc1ccc2oc(-c3ccccn3)nc2c1`: the outcome was inactive.

For the compound `O=C(O)c1c2c(nc3ccc(F)cc13)CCC2`, the result was inactive.

As to `c1ccc(-c2noc(C3CCCCC3)n2)nc1`, the call was inactive.

On to `CN1CCN(c2ccccc2NC(=O)c2ccc(-c3ccccc3)cc2)CC1`, for which the compound was called inactive.

With `O=C(c1cccs1)N1CCc2ccccc21`, the compound was called inactive.

As to `Cc1nn2c(-c3ccc(Cl)cc3)nnc2s1`, the result was inactive.

Turning to `c1ccc(Cn2c(Nn3cnnc3)nc3ccccc32)cc1`, the outcome was inactive.

`CCOc1ccc(OCc2cccc(C(=O)N3CCOCC3)c2)cc1`: the compound was called active.

Turning to `Cc1ccc(CS(=O)(=O)CCC(=O)NCc2ccc3c(c2)OCO3)cc1`, the result was inactive.

With `COc1ccc(C)cc1S(=O)(=O)N(C)CC(=O)Nc1ccc2c(c1)OCO2`, the outcome was inactive.

In the case of `CNc1nnc(-c2ccncc2)s1`, the compound was called inactive.

On to `Cc1csc(=O)n1CC(=O)OCc1cccc2ccccc12`, for which the call was inactive.

For `CCCCc1ccc(-c2nc(N)n[nH]2)cc1`, the result was inactive.

With `Cc1ccc(NC(=O)C2CCN(C(=O)NC3CCCCC3)CC2)cc1`, the outcome was inactive.

For the compound `Cc1onc(-c2ccccc2Cl)c1-c1nc(-c2ccccn2)no1`, the compound was called inactive.

For `CC(C)(C)NS(=O)(=O)c1ccc(CCC(=O)NCc2cccnc2)cc1`, the call was inactive.

On to `Brc1cccc(-c2nc(-c3ccncc3)no2)c1`, for which the compound was classed as inactive.

Regarding `Cc1cc(S(=O)(=O)N(Cc2ccc(F)cc2)CC2CCCO2)ccc1-n1cnnn1` (configuration not stated), the call was inactive.

As to `Cc1cc(C)n(-c2nnc(C)n2/N=C/c2cc(Br)ccc2OCc2ccccc2)n1`, the result was inactive.

Take `Cc1c(C(=O)NCc2ccoc2)oc2ccc3c(c12)C(=O)CC(C)(C)O3`: the compound was called inactive.

`COC(=O)CCn1nnc(-c2ccc(C)cc2)n1`: the compound was classed as inactive.

On to `Cc1cc(C)cc(NC(=O)CCn2ccnc2C)c1`, for which the compound was classed as inactive.

For `CCCSc1nc(C)c(-c2csc(C(C#N)=C3CCCC3)n2)cc1C#N`, the result was inactive.

In the case of `Cc1cc(C)n(Cc2ccccc2F)c(=O)c1C#N`, the compound was classed as inactive.

In the case of `COc1ccc2[nH]c3c(c2c1)CCn1c-3nc2ccccc2c1=O`, the call was active.

For the compound `CN(CC(=O)NCCN1CCCCCC1)S(=O)(=O)c1cccc2nsnc12`, the outcome was inactive.

`CCC1=Nc2cc(C(=O)NCCCOC(C)C)ccc2Sc2ccccc21`: the compound was classed as inactive.

As for `CC(=O)Nc1c(O)nc(SCC(=O)Nc2sc3c(c2C#N)CCCCCC3)[nH]c1=O`, the result was inactive.

`Cc1cc(C(=O)NCCCN2CCOCC2)n(-c2ccccc2)n1`: the compound was classed as inactive.

For the compound `Cc1nc2ccccc2n1CC(=O)OCC(=O)Nc1ccc2c(c1)OCCO2`, the result was inactive.

As to `CCOc1ccccc1C1CC(=O)Nc2cc3c(cc21)OCO3` (configuration not stated), the result was active.

For the compound `CCC(C)C(=O)N1CCc2cc(-c3csc(N)n3)ccc21` (configuration not stated), the result was inactive.

On to `COc1cccc(C(=O)Nc2ccccc2)c1`, for which the call was inactive.

On to `Cc1noc(NS(=O)(=O)c2ccc(NC(=O)CSc3nc4ccccc4[nH]3)cc2)c1C`, for which the compound was called inactive.

In the case of `COCCNC(=O)Nc1ccc2nc(C)sc2c1`, the result was inactive.

`CC1=CC(C)(C)N(S(=O)(=O)c2ccc(F)cc2)c2ccccc21`: the outcome was inactive.

In the case of `c1ccc2c(c1)CCN(c1nc3cc4c(cc3s1)OCCO4)C2`, the compound was called active.

With `Cc1ccc(Cn2c(-n3nc(C)cc3C)nc3c2c(=O)[nH]c(=O)n3C)cc1`, the compound was called inactive.

Turning to `Cc1ccc(-c2nc(-c3ccccn3)no2)cc1Cl`, the outcome was active.

Turning to `COc1cc(-c2nc(S(=O)(=O)c3ccc(C)cc3)c(N(C)C)o2)cc(OC)c1OC`, the compound was classed as inactive.

For the compound `CC(=O)Oc1ccc2oc(C)c(C(=O)N3CCOCC3)c2c1`, the compound was called inactive.

Take `Cc1cc2oc(=O)cc(CN3CCC(C)CC3)c2cc1Cl`: the result was inactive.

As to `CCOC(=O)c1sc2nc3c(cc2c1N)COC(C)(C)C3`, the compound was classed as inactive.

On to `c1ccc(-c2noc(-c3ccc4ccccc4c3)n2)cc1`, for which the result was active.

On to `O=C(O)c1ccc(COc2ccc(Cl)cc2)o1`, for which the result was inactive.

For `COc1ccc2c(CC(=O)OCC(=O)c3ccc(F)cc3)coc2c1`, the compound was called inactive.

`CCC(=O)Nc1cccc(-c2nc3ccccc3o2)c1`: the compound was classed as inactive.

In the case of `CCCc1cc(C(=O)Nc2nnc(C)s2)cs1`, the compound was called inactive.

Turning to `C/C=C(/C(=C/C)c1ccc(O)cc1)c1ccc(O)cc1`, the result was inactive.

For the compound `CCN(CC)CCNC(=O)c1sc2nc(-c3ccccc3)cn2c1C`, the result was inactive.

Turning to `O=c1c(Cl)c(NCCCO)cnn1-c1nc2ccccc2[nH]1`, the compound was classed as inactive.

Regarding `O=C(NCCN1CCOCC1)c1ccc(F)cc1`, the result was inactive.

Regarding `COc1ccccc1Nc1nc(NCCO)c2ccccc2n1`, the result was inactive.

Regarding `Cn1c(=N)n(CC(=O)O)c2ccccc21`, the call was inactive.

Turning to `Cc1ccsc1C(=O)OCc1csc(-c2ccccc2)n1`, the call was active.

For `Nc1cccc(-c2nc3ccccc3s2)c1`, the compound was classed as inactive.

Take `Cn1c(=O)c2c(nc(SCC(=O)NCc3ccc4c(c3)OCO4)n2Cc2ccc(F)cc2)n(C)c1=O`: the result was inactive.

In the case of `Cc1ccc(CNC(=O)[C@H]2C[C@@H]2[C@H](NP(=O)(c2ccccc2)c2ccccc2)c2ccccc2)o1`, the call was inactive.

Consider `Cc1nc2ccc(-c3nc4ccccc4o3)cc2[nH]1`, for which the call was inactive.

Regarding `Cc1nc2sc(C(c3cccs3)N3CCN(c4cccc(Cl)c4)CC3)c(O)n2n1` (configuration not stated), the compound was called inactive.

Regarding `CC(=O)Nc1cc2nn(-c3ccccc3)nc2cc1Cl`, the compound was classed as inactive.

As to `COc1cc(C)c(-c2cc(C(=O)O)c(C)o2)cc1C(C)C`, the outcome was inactive.

Regarding `Cc1nc2ccccc2c(=O)n1/N=C/c1ccc(N(C)C)cc1`, the compound was called inactive.

For the compound `Cc1cccc(-n2ncc3c(N4CCC5(CC4)OCCO5)ncnc32)c1`, the result was inactive.

For the compound `Cc1ccc(CNCc2cc3c(C(C)(C)C)nn(-c4ccccc4)c3[nH]c2=O)cc1`, the result was inactive.

For `COc1cc2c(cc1OC)C1Cc3ccc(OC)c(OC)c3CN1CC2` (configuration not stated), the compound was called inactive.

Take `O=C(NCCOc1ccccc1)c1ccc2c(c1)OCO2`: the compound was classed as active.

As for `Nc1ccc2oc(-c3cccc4ccccc34)nc2c1`, the outcome was inactive.

For `CNc1nc(-c2ccccn2)nnc1-c1ccccc1`, the result was inactive.

Take `CC(C)C(=O)N1CCc2cc(-c3csc(N)n3)ccc21`: the result was inactive.

As for `CCCn1c(C)cc(-c2csc(N)n2)c1C`, the result was inactive.

With `CCOc1ccc(CCNC(=O)C(O)c2ccccc2)cc1` (configuration not stated), the call was inactive.

For the compound `O=C(O)CCC(=O)c1c[nH]c2ccccc12`, the compound was classed as inactive.

With `FC(F)(F)c1cc(-c2ccco2)nc(-n2nnc3ccccc32)n1`, the result was inactive.

Regarding `O=C(O)C1CCCCC1C(=O)NC1CCCCC1` (configuration not stated), the compound was classed as inactive.

Take `COc1ccc(Cc2nnc3n2N=C(c2cc4ccccc4o2)CS3)cc1OC`: the compound was called inactive.

`COc1cccc(C(=O)/C=C/Nc2cc(C)ccc2O)c1`: the call was inactive.

Take `Fc1ccc(-c2nnc(NC3=NCCCCC3)o2)cc1`: the compound was classed as active.

As for `O=C(O)CCc1nn2cnc3sc4c(c3c2nc1=O)CCCC4`, the outcome was inactive.

As to `CN(C)c1ccc(N/C=C/C(=O)c2ccccc2)cc1`, the call was active.

As for `COc1ccc(-c2nc(-c3cccc(C)c3)no2)cc1OC`, the result was inactive.

Take `CCOc1ccc(NC(=O)c2ccncc2)cc1`: the compound was called inactive.

With `O=C(Nc1ccccc1)c1ccc2c(c1)OCCO2`, the outcome was inactive.

Turning to `COC(=O)c1ccccc1NC(=O)c1cc(-c2cccs2)on1`, the call was inactive.

With `COc1ccc(-c2nc(-c3ccccc3)c(-c3cc([N+](=O)[O-])ccc3C)[nH]2)cc1O`, the outcome was inactive.

Turning to `Cc1ccc(-c2noc(-c3cccs3)n2)cc1`, the compound was called inactive.

On to `COc1ccc(C(=O)Nn2cnnc2)c(OC)c1`, for which the compound was called inactive.

Take `CCCCN1CC(C(=O)NCc2ccc(C)cc2)CC1=O` (configuration not stated): the call was inactive.

For `CN1CCN(CCCN2c3ccccc3Sc3ccc(C(F)(F)F)cc32)CC1`, the result was inactive.

`COC(=O)Nc1nc2ccc(C(=O)c3ccccc3)cc2[nH]1`: the compound was called inactive.

As for `Cc1cc(C)cc(OCc2nc3ncc(Br)cc3[nH]2)c1`, the call was inactive.

Consider `COc1ccc(CCNC(=O)C2CCN(S(C)(=O)=O)CC2)cc1OC`, for which the compound was called inactive.

In the case of `CCc1ccc2c(c1)C(C)=CC(C)(C)N2`, the compound was called inactive.

Take `CCC(=O)Nc1ccc(NC(=O)c2cccc(OC)c2)nc1`: the compound was classed as inactive.

Take `O=C(Nn1cnnc1)c1cc(-c2ccccn2)nc2ccccc12`: the compound was classed as inactive.

As to `CCC1CCCCN1C(=O)Cn1c(C(=O)OC)cc2ccsc21` (configuration not stated), the outcome was inactive.

Take `COc1cccc(-n2nnc3c(=O)n(Cc4c(F)cccc4Cl)cnc32)c1`: the compound was called inactive.

Turning to `O=C(NC1CCN(C(=O)N2c3ccccc3Sc3ccccc32)CC1)c1ccco1`, the compound was called inactive.

Turning to `COc1ccc2[nH]c3nc(SCc4nnc(-c5ccccc5)o4)nnc3c2c1`, the compound was classed as inactive.

In the case of `c1ccc(N2CCCCC2)c(NC2=NCCC2)c1`, the call was inactive.

For the compound `CCN1CCN(/C=N/c2nc3c(s2)CCCC3)CC1`, the compound was called active.

`CCCCOc1ccc(CN2CCCCC2)cc1`: the outcome was inactive.

Regarding `O=C(Cc1n[nH]c(=O)c2ccccc12)OCC(=O)c1ccc2c(c1)OCCO2`, the call was active.

As to `O=C(CCN1CCN(c2ccccc2)CC1)Nc1ccc(Cl)cc1`, the result was inactive.

`Cc1ccc2nc(-c3ccccc3)cn2c1`: the result was active.

`O=C1COc2ccc(C(=O)COC(=O)Cn3cnc4ccccc43)cc2N1`: the compound was classed as inactive.

As to `COCCCN1C(=O)C(=O)/C(=C(/O)c2ccc(OC(C)C)cc2)C1c1ccncc1` (configuration not stated), the result was inactive.

Turning to `O=C(NC1CCCCC1)NC1(C(=O)N2CCN3CCCC3C2)CCCCC1` (configuration not stated), the call was inactive.

For the compound `CC1NC(=O)NC1CCCCC(=O)O` (configuration not stated), the compound was classed as inactive.
